The sample as a whole holds a higher share of the strongest signals than the screen did.
Legend:
Assay in all cases: glycan array binding signal (z-score within array); higher = stronger binding
Settings in all cases: glycan notation: IUPAC condensed, linker removed
[1] = biological target: Fuc(a1-2)[GalNAc(a1-4)]Gal(b1-4)GlcNAc
Method in brief: (§1)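 From the Consortium for Functional Glycomics database, 3228 arrays were curated, keeping only those whose protein sequence was available. Binding is given as a within-array Z-score averaged across arrays sharing a protein sequence and across linkers. Negative Z-scores can be read as non-binding.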

Gal(a1-4)Gal(b1-4)GlcNAc = biological target: Gal(a1-4)Gal(b1-4)GlcNAc
Method in brief: as §1

[2] = biological target: Gal(b1-3)GlcNAc(b1-3)Gal(b1-4)Glc
Method in brief: as §1

[3] = biological target: Gal(b1-4)GlcNAc(b1-3)GalNAc
Method in brief: as §1

[4] = biological target: Gal(b1-4)GlcNAc(b1-6)[Gal(b1-3)]GalNAc
Method in brief: as §1

Gal3S(b1-4)Glc = biological target: Gal3S(b1-4)Glc
Method in brief: as §1

GalNAc(b1-4)GlcNAc = biological target: GalNAc(b1-4)GlcNAc
Method in brief: as §1

[5] = biological target: GlcNAc(b1-2)Gal(b1-3)GalNAc
Method in brief: as §1

[6] = biological target: GlcNAc(b1-4)GlcNAc(b1-4)GlcNAc
Method in brief: as §1

[7] = biological target: Neu5Ac(a2-3)Gal(b1-3)[Neu5Ac(a2-3)Gal(b1-4)]GlcNAc
Method in brief: as §1

[8] = biological target: Neu5Ac(a2-6)Gal(b1-4)GlcNAc(b1-3)Gal(b1-4)GlcNAc
Method in brief: as §1

[9] = biological target: Neu5Ac(a2-8)Neu5Ac(a2-3)[GalNAc(b1-4)]Gal(b1-4)Glc
Method in brief: as §1

[10] = biological target: Neu5Gc(a2-3)Gal(b1-3)GlcNAc
Method in brief: as §1

B1: CGL3 (Coprinopsis cinerea) (protein)
chain: MGHHHHHHHHSGFHILRLESTVDLSEPLKDNGIIVFQSDKLDLEPSPNLGPTGIDNTNVNLINAKGDVLLHIGIRRRENAFVFNSIPYGESRGPEERIPLEGTFGDRRDPSITVFDHPDRYQIMIDYKTVYYYKKRLEGRCEKVSYKINEGQTPPFSDVLGVTVLYFANVMPRAN
glycan array binding signal (z-score) [1]: -0.216
glycan array binding signal (z-score) (Gal(a1-4)Gal(b1-4)GlcNAc): -0.049
glycan array binding signal (z-score) [2]: 2.51
glycan array binding signal (z-score) [3]: -0.201
glycan array binding signal (z-score) [4]: -0.193
glycan array binding signal (z-score) (Gal3S(b1-4)Glc): 0.022
glycan array binding signal (z-score) (GalNAc(b1-4)GlcNAc): 6.64
glycan array binding signal (z-score) [5]: -0.197
glycan array binding signal (z-score) [6]: 8.4
glycan array binding signal (z-score) [7]: -0.222
glycan array binding signal (z-score) [8]: -0.21
glycan array binding signal (z-score) [9]: -0.128
glycan array binding signal (z-score) [10]: -0.191

Source: the supplement of paper PMC8728848
